# Assay results reported in ChEMBL document CHEMBL1961873, “Compounds: GSK PKIS; Assays: Nanosyn kinase panel” (2012).
# Key:
# [1] = target: 5'-AMP-activated protein kinase catalytic subunit alpha-2 (Homo sapiens) (UniProt P54646); conditions: at 1 µM
# [2] = target: T1, NUAK family SNF1-like kinase 1 (Homo sapiens) (UniProt O60285); conditions: at 0.1 µM
# T1 sequence (whole entry): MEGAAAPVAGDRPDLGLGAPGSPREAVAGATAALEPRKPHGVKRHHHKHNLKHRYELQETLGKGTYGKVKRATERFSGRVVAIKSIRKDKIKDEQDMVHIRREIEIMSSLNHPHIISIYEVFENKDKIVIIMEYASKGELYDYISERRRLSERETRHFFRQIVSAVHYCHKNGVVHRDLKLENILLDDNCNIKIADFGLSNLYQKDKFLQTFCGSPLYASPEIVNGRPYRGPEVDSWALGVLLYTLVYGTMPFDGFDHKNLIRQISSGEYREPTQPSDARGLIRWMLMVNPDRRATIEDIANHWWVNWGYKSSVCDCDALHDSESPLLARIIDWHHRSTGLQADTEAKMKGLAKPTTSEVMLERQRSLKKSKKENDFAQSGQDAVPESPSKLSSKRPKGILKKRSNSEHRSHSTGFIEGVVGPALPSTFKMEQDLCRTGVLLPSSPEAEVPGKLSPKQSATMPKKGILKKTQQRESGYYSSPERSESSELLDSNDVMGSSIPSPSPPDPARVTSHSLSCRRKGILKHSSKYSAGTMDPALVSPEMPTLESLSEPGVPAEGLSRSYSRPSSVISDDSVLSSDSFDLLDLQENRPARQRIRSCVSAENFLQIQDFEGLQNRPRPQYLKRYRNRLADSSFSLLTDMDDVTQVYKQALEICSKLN
# [3] = target: T1, NUAK family SNF1-like kinase 1 (Homo sapiens); conditions: at 1 µM
# [4] = target: T2, Serine/threonine-protein kinase BRSK1 (Homo sapiens) (UniProt Q8TDC3); conditions: at 0.1 µM
# T2 sequence (whole entry): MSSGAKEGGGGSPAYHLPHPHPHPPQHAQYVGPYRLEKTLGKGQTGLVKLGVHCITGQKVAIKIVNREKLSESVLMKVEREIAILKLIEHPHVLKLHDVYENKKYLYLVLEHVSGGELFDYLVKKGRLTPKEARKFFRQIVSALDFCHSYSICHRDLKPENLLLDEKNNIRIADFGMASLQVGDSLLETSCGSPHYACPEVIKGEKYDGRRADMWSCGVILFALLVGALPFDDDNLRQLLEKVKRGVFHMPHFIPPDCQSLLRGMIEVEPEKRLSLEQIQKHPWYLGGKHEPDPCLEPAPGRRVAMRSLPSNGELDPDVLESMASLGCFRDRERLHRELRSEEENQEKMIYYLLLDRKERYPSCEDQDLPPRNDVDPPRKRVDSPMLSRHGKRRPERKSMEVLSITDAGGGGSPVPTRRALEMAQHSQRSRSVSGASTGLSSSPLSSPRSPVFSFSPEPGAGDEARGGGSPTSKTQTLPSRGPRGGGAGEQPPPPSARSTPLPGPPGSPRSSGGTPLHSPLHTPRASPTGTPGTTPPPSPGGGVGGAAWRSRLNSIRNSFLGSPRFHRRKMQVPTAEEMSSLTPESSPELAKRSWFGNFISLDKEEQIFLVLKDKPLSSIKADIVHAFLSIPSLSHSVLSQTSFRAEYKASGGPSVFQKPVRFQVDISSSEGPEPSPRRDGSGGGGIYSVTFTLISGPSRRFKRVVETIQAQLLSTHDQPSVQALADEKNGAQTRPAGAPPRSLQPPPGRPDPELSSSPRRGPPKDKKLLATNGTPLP
# [5] = target: T2, Serine/threonine-protein kinase BRSK1 (Homo sapiens); conditions: at 1 µM
# [6] = target: T3, Serine/threonine-protein kinase BRSK2 (Homo sapiens) (UniProt Q8IWQ3); conditions: at 0.1 µM
# T3 sequence (whole entry): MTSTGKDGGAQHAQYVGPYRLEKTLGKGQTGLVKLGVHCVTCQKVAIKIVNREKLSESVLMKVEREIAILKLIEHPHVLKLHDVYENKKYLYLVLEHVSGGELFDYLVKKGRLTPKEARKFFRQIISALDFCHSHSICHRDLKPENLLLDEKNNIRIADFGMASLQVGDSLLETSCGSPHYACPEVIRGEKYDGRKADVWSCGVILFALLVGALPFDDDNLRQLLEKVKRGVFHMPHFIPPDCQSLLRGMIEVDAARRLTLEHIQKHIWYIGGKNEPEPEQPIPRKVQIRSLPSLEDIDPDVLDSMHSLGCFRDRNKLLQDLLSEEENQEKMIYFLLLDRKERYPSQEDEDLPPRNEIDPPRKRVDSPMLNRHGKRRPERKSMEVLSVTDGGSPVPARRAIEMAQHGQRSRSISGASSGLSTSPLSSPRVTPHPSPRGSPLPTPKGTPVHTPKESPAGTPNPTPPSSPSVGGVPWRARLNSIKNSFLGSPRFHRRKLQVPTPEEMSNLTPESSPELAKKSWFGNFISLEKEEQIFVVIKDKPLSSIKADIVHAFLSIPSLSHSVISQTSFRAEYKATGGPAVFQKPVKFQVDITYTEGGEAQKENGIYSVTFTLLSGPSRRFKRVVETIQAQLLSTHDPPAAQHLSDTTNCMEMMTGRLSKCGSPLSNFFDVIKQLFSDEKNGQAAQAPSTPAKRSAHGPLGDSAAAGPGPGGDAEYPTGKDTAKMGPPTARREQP
# [7] = target: T3, Serine/threonine-protein kinase BRSK2 (Homo sapiens); conditions: at 1 µM
# [8] = target: Calcium/calmodulin-dependent protein kinase type 1D (Homo sapiens) (UniProt Q8IU85); conditions: at 0.1 µM
# Sequence of Calcium/calmodulin-dependent protein kinase type 1D (Homo sapiens) (Q8IU85 whole entry, looked up): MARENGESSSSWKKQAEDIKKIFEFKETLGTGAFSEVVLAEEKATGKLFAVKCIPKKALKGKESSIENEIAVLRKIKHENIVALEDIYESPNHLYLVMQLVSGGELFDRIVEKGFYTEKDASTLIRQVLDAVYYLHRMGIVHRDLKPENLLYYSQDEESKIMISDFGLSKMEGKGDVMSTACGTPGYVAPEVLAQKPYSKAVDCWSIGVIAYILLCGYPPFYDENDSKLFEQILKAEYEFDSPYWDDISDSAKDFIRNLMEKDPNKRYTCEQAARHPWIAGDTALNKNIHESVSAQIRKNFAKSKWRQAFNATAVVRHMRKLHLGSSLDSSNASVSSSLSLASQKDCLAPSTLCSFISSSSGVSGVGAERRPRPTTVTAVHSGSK
# [9] = target: Calcium/calmodulin-dependent protein kinase type 1D (Homo sapiens) (UniProt Q8IU85); conditions: at 1 µM
# [10] = target: Calcium/calmodulin-dependent protein kinase type II subunit alpha (Homo sapiens) (UniProt Q9UQM7); conditions: at 0.1 µM;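 further: reported values are averages (mean inhibition of CAMK2A)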
# Sequence of Calcium/calmodulin-dependent protein kinase type II subunit alpha (Homo sapiens) (Q9UQM7 whole entry): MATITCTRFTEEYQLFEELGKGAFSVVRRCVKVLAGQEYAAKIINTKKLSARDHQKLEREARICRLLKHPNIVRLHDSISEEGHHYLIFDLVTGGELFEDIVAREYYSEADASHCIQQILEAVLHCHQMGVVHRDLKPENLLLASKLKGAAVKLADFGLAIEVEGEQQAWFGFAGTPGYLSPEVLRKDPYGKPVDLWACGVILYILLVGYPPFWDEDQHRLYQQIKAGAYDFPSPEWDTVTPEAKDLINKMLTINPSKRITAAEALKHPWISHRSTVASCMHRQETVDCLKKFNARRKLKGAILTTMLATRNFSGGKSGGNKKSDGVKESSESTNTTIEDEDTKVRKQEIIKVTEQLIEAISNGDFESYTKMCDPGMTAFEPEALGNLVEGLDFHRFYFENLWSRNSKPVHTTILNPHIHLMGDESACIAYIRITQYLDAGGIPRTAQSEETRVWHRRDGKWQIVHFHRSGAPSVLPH
# Sequence of 5'-AMP-activated protein kinase catalytic subunit alpha-2 (Homo sapiens) (P54646 whole entry, looked up): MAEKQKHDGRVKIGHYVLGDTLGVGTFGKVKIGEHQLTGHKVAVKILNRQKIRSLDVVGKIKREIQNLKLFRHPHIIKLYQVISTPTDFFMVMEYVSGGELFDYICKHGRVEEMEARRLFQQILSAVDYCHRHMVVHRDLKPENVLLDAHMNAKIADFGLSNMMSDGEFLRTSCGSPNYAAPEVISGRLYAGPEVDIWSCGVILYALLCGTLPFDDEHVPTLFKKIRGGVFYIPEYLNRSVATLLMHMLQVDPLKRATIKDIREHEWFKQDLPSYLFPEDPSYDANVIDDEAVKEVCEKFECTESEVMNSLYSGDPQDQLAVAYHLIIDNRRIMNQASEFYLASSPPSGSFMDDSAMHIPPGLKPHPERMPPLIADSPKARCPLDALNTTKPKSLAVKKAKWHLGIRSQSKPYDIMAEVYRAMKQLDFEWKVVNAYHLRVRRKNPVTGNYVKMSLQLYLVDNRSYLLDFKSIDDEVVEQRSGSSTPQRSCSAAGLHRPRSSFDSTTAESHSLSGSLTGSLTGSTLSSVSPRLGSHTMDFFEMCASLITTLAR
Structure (SMILES),inhibition [1] [%],inhibition [2] [%],inhibition [3] [%],inhibition [4] [%],inhibition [5] [%],inhibition [6] [%],inhibition [7] [%],inhibition [8] [%],inhibition [9] [%],inhibition [10] [%]
O=C1Nc2ccccc2/C1=C/Nc1ccc2[nH]c(=O)[nH]c2c1,12.8,12.6,46,1.38,15.7,5.21,25.8,-1.27,1.07,3.83
C[C@@H](Oc1cc(-n2cnc3ccc(OCC4CCN(C)CC4)cc32)sc1C(N)=O)c1ccccc1C(F)(F)F,14,50.5,76.6,22.4,61.1,33.9,74.5,0,4.15,-0.63
Nc1nccc(-c2c(-c3ccc(F)cc3)ncn2CCCN2CCOCC2)n1,4.51,3.4,-1.7,0.99,-1.18,0.6,1.72,0.27,-0.53,2.67
CCS(=O)(=O)c1ccc(OC)c(Nc2ncc(-c3cccc(OC)c3)o2)c1,4.19,2.41,13.4,1.53,-0.15,0.33,0.66,0.03,1.97,2.7
NS(=O)(=O)c1cccc(-c2cc3ccncc3cc2OCc2ccccc2)c1,7.06,8.52,11.3,3.31,3.45,2.26,3.2,0.47,0.96,4.23
NC(=O)c1cccc(Nc2nccc(Nc3cccc(F)c3)n2)c1,3.97,23,58.2,1.64,7.42,0.1,8.9,0.4,3.1,2.84
Cc1ccc2c(-c3ccnc(Nc4ccc5c(c4)OCCO5)n3)c(-c3ccc(C(F)(F)F)cc3)nn2n1,1.71,-1.23,1.59,-0.85,1.31,0.24,0.79,0.52,9.99,0.68
Oc1cccc(-c2nc(-c3ccccc3)[nH]c2-c2ccncc2)c1,4.6,0.46,2.27,-0.48,1.89,1.98,4.34,0.26,1.01,3.36
CCOc1nccc2c1nc(-c1nonc1N)n2CC,4.98,7.99,12.8,4.56,14.7,7.65,18.3,0.39,-0.46,3.45
Nc1nccc(C#Cc2cncnc2Nc2ccc(OCc3cccc(F)c3)c(Cl)c2)n1,6.02,2.82,9.68,3.95,8.92,4.89,10.8,-0.54,2.27,3.24
CS(=O)(=O)Nc1cccc(-c2ccc3c(NC(=O)C4CC4)n[nH]c3c2)c1,6.02,-0.11,1.95,3.46,18.7,2.32,19.1,2.26,1.87,7.84
Nc1ccc(C#Cc2cncnc2Nc2ccc(OCc3cccc(F)c3)c(Cl)c2)cc1,2.03,1.31,-1.87,1.62,0.9,1.82,1.94,0.26,0.65,1.19
CCn1c(-c2nonc2N)nc2c(C#CC(C)(C)O)nc(OCCNC)cc21,3.94,1.05,3.39,1.73,0.16,1.24,4.81,1.21,2.06,3.99
NS(=O)(=O)c1ccc(-c2cc3ccncc3cc2OCc2ccccc2)cc1,2.32,-0.67,-0.08,-0.48,0.47,0.96,2.69,-6.04,0.65,1.83
CN(C)C(=O)O[C@H]1CN[C@H](C#Cc2cc3ncnc(Nc4ccc(OCc5cccc(F)c5)c(Cl)c4)c3s2)C1,3.32,1.87,1.59,2.39,3.13,2.38,2.85,0.05,0.1,2.54
COc1cc(/C=N/Nc2ncnc3c2cnn3C(C)C)ccc1O,4.32,7.43,22.3,1.45,7.43,1.52,12.1,1.23,0.59,-0.2
CC(C)c1ccc(Nc2nccc(-c3cnn4ncccc34)n2)cc1,4.11,12.6,48.9,-0.04,3.13,1.33,4.11,-0.71,2.35,1.42

Structure (SMILES),inhibition [1] [%],inhibition [2] [%],inhibition [3] [%],inhibition [4] [%],inhibition [5] [%],inhibition [6] [%],inhibition [7] [%],inhibition [8] [%],inhibition [9] [%],inhibition [10] [%]
CN(C)C(=O)O[C@@H]1CN[C@@H](C#Cc2cc3ncnc(Nc4ccc(OCc5cccc(F)c5)c(Cl)c4)c3s2)C1,3.03,-0.32,0.15,1.77,1.18,1.4,1.44,1.61,1.9,1.78
COC(=O)Nc1nc2cc(Oc3ccc(NC(=O)Nc4cccc(Br)c4)cc3)ccc2[nH]1,4.23,3.02,2.47,-0.15,0.86,2,0.84,1.16,0.29,3.25
COc1cccc(-n2ncc3c(N/N=C/c4ccc(S(C)(=O)=O)cc4)ncnc32)c1,4.43,14.7,37.4,13.7,52.5,20.1,60.8,0.78,0.51,-0.15
CS(=O)(=O)CCNCc1nc(-c2ccc3ncnc(Nc4ccc(OCc5cccc(C(F)(F)F)c5)cc4)c3c2)cs1,2.15,0.06,2.2,2.31,-0.57,0.24,1.3,-0.5,2.37,1.59
Cc1ccc2c(-c3ccnc(Nc4cccc(C(F)(F)F)c4)n3)c(-c3ccccc3)nn2n1,3.47,4.18,5.3,2.22,1.34,1.33,3.25,0.64,2.72,2.64
ON=C1CCc2cc(-c3nc(C4CCNCC4)[nH]c3-c3ccncc3)ccc21,2.64,0.54,1.89,1.34,0.41,-0.35,1.99,0.14,11.8,1.63
OCc1ccc(-c2nc(-c3ccccn3)c(-c3ccc4c(c3)OCO4)[nH]2)cc1,4.26,3.72,5.56,2.53,1.5,2,0.59,0.54,0.26,4.98
NS(=O)(=O)c1ccc(Nc2cc(-c3cccc(O)c3)n[nH]2)cc1,9.57,5.05,13.9,3.55,4.52,3.59,7.4,1.05,0.76,4.18
c1ccc(Nc2ncc(-c3ccccc3)o2)cc1,0.19,-0.12,11,0.5,2.07,0.2,3.56,1.22,2.94,2.13
CN(C)c1cc2c(Nc3ccc4c(cnn4Cc4ccccc4)c3)ncnc2cn1,2.49,1.17,3.46,2.42,7.54,2.27,9.3,-0.24,0.88,2.88
COc1cccc(-n2nc(C)c3c(N/N=C(\C)c4ccncc4)ncnc32)c1,1.4,3.11,2.97,0.77,-2.02,-0.07,0.93,-0.6,2.19,-1.72
FC(F)(F)c1ccc(-c2nn3ncccc3c2-c2ccnc(Nc3ccc4c(c3)OCCO4)n2)cc1,4.55,4.03,5.73,5.08,8.29,6.76,11.7,2.95,-0.58,-2.94
CN(C)CCCn1c(-c2nonc2N)nc2cnccc21,5.42,3.04,-0.59,1.23,0.57,0.27,1.19,0.27,-0.73,2.81
O=S(=O)(CCOCc1ccc(-c2ccc3ncnc(Nc4ccc(OCc5cccc(F)c5)c(Cl)c4)c3c2)o1)c1ccccc1,1.68,-2.09,-0.72,-0.74,1.37,1.25,2.98,0,0.46,-0.52
COc1ccc2ncnc(Nc3ccc(OCc4ccccc4)cc3)c2c1,2.09,0.25,-1.38,-0.52,0.79,2.22,1.79,0.63,1.33,0.65
COc1cc2ncnc(Nc3ccc(C)c(O)c3)c2cc1OC,5.2,7.16,1.93,1.23,3.78,3.07,6.2,-0.09,0.02,2.98
